For test [1], the target named is Alpha-galactosidase (Coffea arabica) (UniProt Q42656). Description: Counterscreen for Glucocerebrosidase Inhibitors: qHTS Assay for Coffee Bean alpha-Galactosidase at pH 4.5 (AID 957). Also: series mostly up to about 77 µM. Summed up:
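Coffee bean enzyme (2 nM) with 80 uM 4-methylumbelliferyl alpha-D-galactopyranoside in 50 mM citric acid, 0.005% Tween-20, pH 4.5, 20 min at room temperature; compounds 0.7 nM–77 uM. Stopped at pH 10, fluorescence 365/440 nm; AC50 from Hill fits.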
For orientation: A counterscreen serves to expose hits that act by an unwanted route or on another target.

The target is the same in test [2]. Description: Counterscreen for Glucocerebrosidase Inhibitors: qHTS Assay for Coffee Bean alpha-Galactosidase at pH 5.9 (AID 998). Summed up: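 Green coffee bean enzyme (2 nM final) was incubated with compounds (0.7 nM–77 uM) and 4-methylumbelliferyl alpha-D-galactopyranoside (80 uM) in citrate buffer pH 5.9, 20 min at room temperature. High-pH stop; fluorescence 365/440 nm; AC50 from Hill fits.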

Test [3] in a line: Validation screen for inhibitors of Lassa infection (AID 463096; calls by dose curve; also: potency is read from the fitted curve at half-maximal effect).
A short description of test [4]: Inducers of the Endoplasmic Reticulum Stress Response (ERSR) in human glioma: Validation (AID 504836). A digest of the protocol:
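Stably transfected U87-MG human glioma cells carrying a GRP78-based luminescent sensor were seeded at 1000 cells/well, pin-dosed with compounds and incubated 16 h. Luciferase reagent was then added, and end-point luminescence was read after 10 min at room temperature.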

Test [5] can be described thus: qHTS for Inhibitors of the Functional Ribonucleoprotein Complex (vRNP) of Lassa (LASV) Arenavirus: LASV Primary Screen - GLuc reporter signal (AID 1347082; calls by dose curve; tested in HEK293 reporter line; also: series mostly up to about 57 µM; nearly all actives have a fitted effect of over 60% in size). (qHTS replaces the single test concentration by a dilution series.)
A short description of test [6]: qHTS for Inhibitors of the Functional Ribonucleoprotein Complex (vRNP) of Lassa (LASV) Arenavirus: Viability assay - alamar blue signal for LASV Primary Screen (AID 1347083; calls by dose curve; tested in HEK293 reporter line; also: series mostly up to about 57 µM; nearly all actives have a fitted effect of over 80% in size).
Test [7] can be described thus: qHTS for Inhibitors of the Functional Ribonucleoprotein Complex (vRNP) of Lymphocytic Choriomeningitis Arenaviruses (LCMV): Viability assay - alamar blue signal for LCMV Primary Screen (AID 1347085; calls by dose curve; tested in HEK293 reporter line; also: series mostly up to about 57 µM; nearly all actives have a fitted effect of over 80% in size).
Test [8] deals with Nucleoprotein (Lymphocytic choriomeningitis virus (strain Armstrong)) (UniProt P09992). Description: qHTS for Inhibitors of the Functional Ribonucleoprotein Complex (vRNP) of Lymphocytic Choriomeningitis Arenaviruses (LCMV): LCMV Primary Screen - GLuc reporter signal (AID 1347086; calls by dose curve; also: series mostly up to about 57 µM; nearly all actives have a fitted effect of over 70% in size).

Inconclusive results are not listed. Calls of active or inactive are those of the source. Unless noted, calls follow the shape of the dose curve; as a rule, active = well fitted curve in the direction sought with a large enough effect; inconclusive = small, poorly fitted or top-dose-only effect, or another doubt; inactive = no such curve, though single readings can be large; an effect the other way counts as inactive or inconclusive.

Sequence of Alpha-galactosidase (Coffea arabica) (Q42656 whole entry, looked up): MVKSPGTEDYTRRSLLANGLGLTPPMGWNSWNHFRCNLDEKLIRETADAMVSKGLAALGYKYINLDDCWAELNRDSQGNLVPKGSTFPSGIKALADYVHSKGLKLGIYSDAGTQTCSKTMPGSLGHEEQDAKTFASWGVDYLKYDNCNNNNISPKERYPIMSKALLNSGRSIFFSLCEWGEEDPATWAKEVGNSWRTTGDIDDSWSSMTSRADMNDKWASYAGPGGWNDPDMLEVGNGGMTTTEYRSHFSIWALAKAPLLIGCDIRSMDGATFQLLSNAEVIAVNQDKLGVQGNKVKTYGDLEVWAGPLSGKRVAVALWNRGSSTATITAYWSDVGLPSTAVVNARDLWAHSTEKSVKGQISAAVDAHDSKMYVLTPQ
Sequence of Nucleoprotein (Lymphocytic choriomeningitis virus (strain Armstrong)) (P09992 whole entry, looked up): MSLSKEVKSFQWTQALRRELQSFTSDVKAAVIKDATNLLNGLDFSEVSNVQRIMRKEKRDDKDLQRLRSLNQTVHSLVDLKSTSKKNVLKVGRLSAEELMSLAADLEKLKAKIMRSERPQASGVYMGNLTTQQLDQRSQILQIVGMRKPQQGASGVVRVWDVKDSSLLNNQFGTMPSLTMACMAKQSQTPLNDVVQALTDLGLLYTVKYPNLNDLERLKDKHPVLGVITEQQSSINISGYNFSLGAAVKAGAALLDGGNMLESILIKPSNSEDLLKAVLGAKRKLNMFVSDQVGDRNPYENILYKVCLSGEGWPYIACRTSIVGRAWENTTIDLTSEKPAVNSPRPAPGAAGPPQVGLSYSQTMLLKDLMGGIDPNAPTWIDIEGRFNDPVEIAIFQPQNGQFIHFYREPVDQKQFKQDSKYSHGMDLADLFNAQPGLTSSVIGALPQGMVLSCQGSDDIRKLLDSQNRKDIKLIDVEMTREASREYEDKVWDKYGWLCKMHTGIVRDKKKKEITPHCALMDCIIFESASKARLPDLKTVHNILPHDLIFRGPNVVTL

For the compound `CNCCNS(=O)(=O)c1cccc2cnccc12`, the compound was called inactive in test [1], in test [2] and in test [4]. Further, the Potency result in test [3], in test [5], in test [6], in test [7] and in test [8] was “inactive” each time.

`N[C@@H](Cc1c[nH]c2ccccc12)C(=O)O`: the outcome in test [1], in test [2] and in test [4] was inactive. The Potency entry in test [3], in test [5], in test [6], in test [7] and in test [8] was “inactive” each time.

For `CN1CCc2ccccc2Cc2[nH]c3ccccc3c2CC1`, the call in test [1], in test [2] and in test [4] was inactive. In addition, the Potency entry in test [3], in test [5], in test [6], in test [7] and in test [8] was “inactive” throughout.

For `CC(=O)SCC[N+](C)(C)C`, the call in test [1], in test [2] and in test [4] was inactive. The Potency entry in test [3], in test [5], in test [6], in test [7] and in test [8] was “inactive” throughout.

Turning to `O=C(N[C@@H](Cc1ccccc1)C(=O)CCl)OCc1ccccc1`, the compound was called inactive in test [1], in test [2] and in test [4]. In addition, the Potency in test [3] is 6.31 µM (active). The Potency result in test [5], in test [6], in test [7] and in test [8] was “inactive” throughout.

Take `N[C@@H](Cc1cnc[nH]1)C(=O)O`: the result in test [1], in test [2] and in test [4] was inactive. In addition, the Potency entry in test [3], in test [5], in test [6], in test [7] and in test [8] was “inactive” in each case.

For `NCCCS(=O)(=O)O`, the compound was called inactive in test [1], in test [2] and in test [4]. Moreover, the Potency result in test [3], in test [5], in test [6], in test [7] and in test [8] was “inactive” each time.

Regarding `Cn1cnc2c(NCc3ccccc3)nc(NCCO)nc21`, the outcome in test [1], in test [2] and in test [4] was inactive. Moreover, the Potency entry in test [3], in test [5], in test [6], in test [7] and in test [8] was “inactive” each time.

Take `CN(C)c1nc(N)c(C(=O)N=C(N)N)nc1Cl`: the call in test [1], in test [2] and in test [4] was inactive. For the same compound, the Potency result in test [3], in test [5], in test [6], in test [7] and in test [8] was “inactive” each time.

For the compound `COc1cc(N)c(Cl)cc1C(=O)OCCN1CCCCC1`, the outcome in test [1], in test [2] and in test [4] was inactive. In addition, the Potency result in test [3], in test [5], in test [6], in test [7] and in test [8] was “inactive” in each case.

For `C#CCn1c(=O)c2c(ncn2C)n(C)c1=O`, the compound was called inactive in test [1], in test [2] and in test [4]. The Potency result in test [3], in test [5], in test [6], in test [7] and in test [8] was “inactive” throughout.

Regarding `CCCn1c(=O)c2c(ncn2C)n(CCC)c1=O`, the result in test [1], in test [2] and in test [4] was inactive. The Potency entry in test [3], in test [5], in test [6], in test [7] and in test [8] was “inactive” throughout.

`NCCCNCCCCNCCCN`: the compound was called inactive in test [1], in test [2] and in test [4]. Besides, the Potency result in test [3], in test [5], in test [6], in test [7] and in test [8] was “inactive” in each case.

`NC(N)=NCCCCN=C(N)N`: the compound was classed as inactive in test [1], in test [2] and in test [4]. The Potency entry in test [3], in test [5], in test [6], in test [7] and in test [8] was “inactive” in each case.

For `CCCn1c(=O)c2[nH]c(C3CCCC3)nc2n(CCC)c1=O`, the outcome in test [1], in test [2] and in test [4] was inactive. For the same compound, the Potency entry in test [3], in test [5], in test [6], in test [7] and in test [8] was “inactive” throughout.

Take `C[C@@H]1C(=O)NC2=Nc3cccc(Cl)c3CN21`: the compound was classed as inactive in test [1], in test [2] and in test [4]. The Potency entry in test [3], in test [5], in test [6], in test [7] and in test [8] was “inactive” in each case.

As to `NCCS(=O)O`, the call in test [1], in test [2] and in test [4] was inactive. The Potency entry in test [3], in test [5], in test [6], in test [7] and in test [8] was “inactive” each time.

Take `CC(C)(CO)Cc1cc(C(C)(C)C)c(O)c(C(C)(C)C)c1`: the call in test [1], in test [2] and in test [4] was inactive. Also, the Potency entry in test [3], in test [5], in test [6], in test [7] and in test [8] was “inactive” throughout.

For `Cc1nc(N=Nc2cc(S(=O)(=O)O)c3cc([N+](=O)[O-])cc(S(=O)(=O)O)c3c2)c(COP(=O)(O)O)c(C=O)c1O`, the result in test [1], in test [2] and in test [4] was inactive. Further, the Potency entry in test [3], in test [5], in test [6], in test [7] and in test [8] was “inactive” throughout.

As to `CC(=O)NNC(=O)N1Cc2ccccc2Oc2ccc(Cl)cc21`, the compound was called inactive in test [1], in test [2] and in test [4]. Also, the Potency entry in test [3], in test [5], in test [6], in test [7] and in test [8] was “inactive” in each case.

On to `COc1cc(CNC(=O)CCCCCCC(C)C)ccc1O`, for which the call in test [1], in test [2] and in test [4] was inactive. For the same compound, the Potency entry in test [3], in test [5], in test [6], in test [7] and in test [8] was “inactive” each time.

On to `O=C1NC(c2cccc([N+](=O)[O-])c2)=CCN1c1ccccc1O`, for which the compound was called inactive in test [1], in test [2] and in test [4]. The Potency result in test [3], in test [5], in test [6], in test [7] and in test [8] was “inactive” each time.

As for `O=C(O)C1=CCNCC1`, the result in test [1], in test [2] and in test [4] was inactive. Also, the Potency result in test [3], in test [5], in test [6], in test [7] and in test [8] was “inactive” throughout.

Regarding `Cn1c(=O)c2[nH]c(C3CCCC3)nc2n(C)c1=O`, the compound was classed as inactive in test [1], in test [2] and in test [4]. Moreover, the Potency entry in test [3], in test [5], in test [6], in test [7] and in test [8] was “inactive” each time.

Consider `NS(=O)(=O)c1cccc2c1c([N+](=O)[O-])cc1nc(O)c(O)nc12`, for which the outcome in test [1], in test [2] and in test [4] was inactive. For the same compound, the Potency result in test [3], in test [5], in test [6], in test [7] and in test [8] was “inactive” in each case.

For the compound `CNC(=O)c1cc2c(cn1)[nH]c1ccccc12`, the compound was classed as inactive in test [1], in test [2] and in test [4]. The Potency result in test [3], in test [5], in test [6], in test [7] and in test [8] was “inactive” each time.

In the case of `c1ccc(-c2ccccn2)nc1`, the call in test [1], in test [2] and in test [4] was inactive. In addition, the Potency result in test [3], in test [5], in test [6], in test [7] and in test [8] was “inactive” throughout.

On to `NCCCCN=C(N)N`, for which the result in test [1], in test [2] and in test [4] was inactive. For the same compound, the Potency entry in test [3], in test [5], in test [6], in test [7] and in test [8] was “inactive” each time.

These data come from PubChem BioAssay (NCATS).
